The labels stand for the following.
B1: chr3:100058692:100058693:+_ENSG00000114021_ENST00000480073|hu_mus|motif|central (ssRNA)
RNA: GGGAGUUCUACAGUCCGACGAUCAUAGUCAGGAAAGUAGGUUGUUCCAUAUGGAGAAUUGAAGCACUCAGGCAGAGAAACGGUGUUGGCACCUUGCUUUGCUGCCUCCCGCACUAGGCUACAAGCCCGGGUAAGGUUAUCUGACAACAGAGGAUUGAGCAUCA
B2: chr10:1038552:1038553:+_ENSG00000107937_ENST00000545048|hu_hu|FALSE|FALSE (ssRNA)
RNA: GGGAGUUCUACAGUCCGACGAUCCAUAGAACGGAUGAAUAUCAUCCAAUUUGGGGAAAUCUGUUAGAAUUUGUGAAAGUCUAUCAUGGUAAUUCUGUUGAGUAAAUUUGACUUUUCUCAUGUAAAAAUGUCUAAUGCGAUGUACAACAGAGGAUUGAGCAUCA
B3: chr9:91931296:91931297:+_ENSG00000123975_ENST00000314355|hu_hu|hu_hu_hu_mus_True|48_108 (ssRNA)
RNA: GGGAGUUCUACAGUCCGACGAUCAGAUUGACGAUCCCCAGCUGCACUUCAUUUUUGUUGUUCUUUUGGAAGAGGUCGUCUAAAGAGAAGAAUAUGUGGUUCUGGCUCAUGAAUCAUGUAAUGAACCCAUCCUAGACUCUGUUGCAACAGAGGAUUGAGCAUCA
B4: chr2:62103349:62103350:-_ENSG00000115484_ENST00000544079|hu_mus|motif|central (ssRNA)
RNA: GGGAGUUCUACAGUCCGACGAUCAAUAUAGGCUCUCUCCUCUCGAAGCACUCGAUCCAUCUGGGCAUAGUCAGAUACGGCGGUUUGAUUAUCCAUAUCUGUUUUAGGAGCAGAUAAGCAAAACUGAAUAAGCCCAAUCUUAGCCAACAGAGGAUUGAGCAUCA
B5: chr1:35650007:35650008:-_ENSG00000116560_ENST00000357214|hu_hu|motif|central (ssRNA)
RNA: GGGAGUUCUACAGUCCGACGAUCAUCCAUAAAAAGAUAGCUUUCUUACUAAAAUGCAAGAAUUUAAAAGAUUGGUAUCGGAACAAAAAAACAAAACAAACUGGAAUGAAAGCCUAAAUAUCACAUCUAAAAUCGGGGUUUUUUCAACAGAGGAUUGAGCAUCA
B6: chr2:170668292:170668293:+_ENSG00000138385_ENST00000260956|hu_mus|motif|central (ssRNA)
RNA: GGGAGUUCUACAGUCCGACGAUCACCUAAUUCGCUUUUCUUUUUAAAAGCUUCUGAAGACAAAAAGCAGCUUAAAAUCGGACGGAGGAAUAAAAACACUGCUUACUAAAUAAACUACUUGUCUCUAGCACCAUUUUCUCUUUUCAACAGAGGAUUGAGCAUCA
B7: chr20:57486015:57486016:+_ENSG00000087460_ENST00000306090|hu_mus|FALSE|FALSE (ssRNA)
RNA: GGGAGUUCUACAGUCCGACGAUCCCUUUUUUUUCUUUUUCUUCUGUAGGCCGCCUUAAGCUUACUAAAUUUGGAACAUCUAAGCAAGCUGAAGGGAAGAGGGGUUUUUCAGAAUCACUGGGGGAAAAAGGAAAGGUUGCGGUGCAACAGAGGAUUGAGCAUCA
B8: chr19:41288892:41288893:-_ENSMUSG00000025016_ENSMUST00000025989|mus_mus|motif|central (ssRNA)
RNA: GGGAGUUCUACAGUCCGACGAUCUGGAUGGAACUGAGAAAGCUGGUUAAUUUUAAGAUAAAUAAAUGAGGUUGAUCCAAACGGAGAUUAAGAUGACAGCAGAUAUAUUCCAUGCAGAAUUGAAUAGCUUUUAAUUUUGUUUUUCAACAGAGGAUUGAGCAUCA
B9: 203424622_203424742_3669_3pUTR_ENSG00000204217_ENST00000374580|human|control|control (ssRNA)
RNA: GGGAGUUCUACAGUCCGACGAUCUUUUAUUUUUAAACAUCUUCUGCAUGUUUAAAUGAUGCAAAAAAUAAUUUCACUCCAUAGGCUUGAAAACAUUUCACAGACAGUUCAUUCCUAUAUCUUUAGACACCAUGGUUGUAGCAGCAACAGAGGAUUGAGCAUCA
B10: chr7:93623566:93623567:-_ENSG00000105829_ENST00000222547|hu_hu|FALSE|FALSE (ssRNA)
RNA: GGGAGUUCUACAGUCCGACGAUCGAACAAAUUCCAAAUUCACAAUUACAUGCAUCACCUCAGUUUAAUAAUCCAAUAAAUGAUAAAAAAGACAAAUAAAGAAAACAGCAUCAUAUAGCACAGCAGCUUUGUUUGGCUCCCUCUCAACAGAGGAUUGAGCAUCA
B11: chr6:136599331:136599332:-_ENSG00000029363_ENST00000527536|hu_mus|motif|central (ssRNA)
RNA: GGGAGUUCUACAGUCCGACGAUCGGGGGCAUCUGAGCAUGAUGAACUCUGACUGGGUGGUGUAGCAAUAGGUGAAGGACGGUGAGGUGACCUUGGACUAUUAUCAUAAGCUGAAAGGCCAGGCCAAAUAUCACCAGAAGUAGCCAACAGAGGAUUGAGCAUCA
B12: chr15:40462788:40462789:+_ENSG00000156970_ENST00000287598|hu_mus|FALSE|FALSE (ssRNA)
RNA: GGGAGUUCUACAGUCCGACGAUCAAAGCGGGGGUCAUUAUAAUAGCGCGUCUCUCCUUGGAGUGCUUCUAUCGCUCUCUCCACUAACGCUGACAUGUUACUCUCUUUCCCCCCUUGAGGGUAGUUCUGUUCUGUCCAAUUAAUCAACAGAGGAUUGAGCAUCA
B13: chr2:128501614:128501615:-_ENSMUSG00000014355_ENSMUST00000014499|mus_mus|FALSE|FALSE (ssRNA)
RNA: GGGAGUUCUACAGUCCGACGAUCAGCCACAGGGGAUUCGCCUUUGGAGAGGCUUCUGAGAUGUGCUGUCAGGGAGCUGCUAGUAGUUGCAUUCUGCAGGGUCCCUGCCUGCUCAGGGAACUUUAAAACAGCAUUCUCUUCCUCCAACAGAGGAUUGAGCAUCA
B14: 52131286_52135943_886_CDS_ENSMUSG00000022637_ENSMUST00000114471|mouse|control|control (ssRNA)
RNA: GGGAGUUCUACAGUCCGACGAUCCGUGAGAAAUGCCAUGUAUCCCGGGUGAGUCACAGCCAAGAAGUUCCAAUUCCGUAAAAUAGAGCCCCAGGGCUGAAAUAGCCUGGUAAAAAUAUCAAAUUCAAACACUGAGAUGUAAUCCAACAGAGGAUUGAGCAUCA
B15: chr1:130485734:130485735:-_ENSMUSG00000045382_ENSMUST00000052172|mus_hu|FALSE|FALSE (ssRNA)
RNA: GGGAGUUCUACAGUCCGACGAUCGAUGAAGGAGUCGAUGCUGAUCCCAAUGUAGUAAGGCAGCCAACAGGCGAAGAAAGCCAGGAUGAGGAUGACUGUGGUCUUGAGGGCCUUGCGCUUCUGGUGGCCCUUGGAGUGUGACAGCAACAGAGGAUUGAGCAUCA
B16: chr20:61576232:61576233:+_ENSG00000101193_ENST00000266069|hu_hu|FALSE|FALSE (ssRNA)
RNA: GGGAGUUCUACAGUCCGACGAUCGGAUCCACCACGCAAGCGCAGGCGCUACUUGGGCUCCUCAAUCACACCCUUGCUGAGGUCUGUCAUUUUGGGAUAUUUUACUUUCUUCUGGUCCAGCUCGUUCUGAGCCCAAAGUAGUAGCAACAGAGGAUUGAGCAUCA
B17: chr17:60770872:60770873:+_ENSG00000011028_ENST00000303375|hu_hu|hu_hu_hu_mus_True|1_78 (ssRNA)
RNA: GGGAGUUCUACAGUCCGACGAUCUCUUUAAAAAAAAAAAAAAAAAGACAAACAAUAAUAAUGGCACUCGAGAAUCAAGAACUACAAUAGAGGGUCCGCUUUGAGUUUUUGUUCACAUCGUCCUGCACUGGGACACGACCAGGACAACAGAGGAUUGAGCAUCA
B18: chr17:60770872:60770873:+_ENSG00000011028_ENST00000303375|hu_hu|hu_hu_hu_mus_True|28_78 (ssRNA)
RNA: GGGAGUUCUACAGUCCGACGAUCUCUUUAAAAAAAAAAAAAAAAAGACAAACAAUAAUAAUGGCACUCGAGAAUCAAGAACUACAAUAGAGGGUCCGCUUUGAGUUGUCCAUGUUCUCGUCCUGCACUGGGACACGGGGACUGCAACAGAGGAUUGAGCAUCA
B19: chr17:60770872:60770873:+_ENSG00000011028_ENST00000303375|hu_hu|hu_hu_hu_mus_True|78_88 (ssRNA)
RNA: GGGAGUUCUACAGUCCGACGAUCUCUUUAAAAAAAAAAAAAAAAAGUUUAAAAACAAUAAUGGCACUCGAGAAUCAAGAACUACAAUAGAGGGUCCGCUUUGAGUUUUUGUUCACAUCGUCCUGCACUGGGACACGGGGACUGCAACAGAGGAUUGAGCAUCA
B20: chr17:60770872:60770873:+_ENSG00000011028_ENST00000303375|hu_hu|hu_hu_hu_mus_True|8_78 (ssRNA)
RNA: GGGAGUUCUACAGUCCGACGAUCUCUUUAAAAAAAAAAAAAAAAAGACAAACAAUAAUAAUGGCACUCGAGAAUCAAGAACUACAAUAGAGGGUCCGCUUUGAGUUUUUGUUCACAUCGUCCUGCAACGCUGUCGCGGGACUGCAACAGAGGAUUGAGCAUCA
B21: chr17:60770872:60770873:+_ENSG00000011028_ENST00000303375|hu_hu|hu_hu_hu_mus_True|28_88 (ssRNA)
RNA: GGGAGUUCUACAGUCCGACGAUCUCUUUAAAAAAAAAAAAAAAAAGUUUAAAAACAAUAGCACAUUUCGAGAAUCAAGAACUACAAUAGAGGGUCCGCUUUGAGUUGUCCAUGUUCUCGUCCUGCACUGGGACACGGGGACUGCAACAGAGGAUUGAGCAUCA
B22: chr17:60770872:60770873:+_ENSG00000011028_ENST00000303375|hu_hu|hu_hu_hu_mus_True|78_78 (ssRNA)
RNA: B19 RNA with U47A, U48C, U49A, A52C, C55U
B23: chr17:60770872:60770873:+_ENSG00000011028_ENST00000303375|hu_hu|hu_hu_hu_mus_True|58_78 (ssRNA)
RNA: B19 RNA with U47A, U48C, U49A, A52C, C55U, A77U, G78C, A86G

Residue numbers refer to the chain shown, from its start. Whole data set: some 24,000 sequences, median “enrichment r” near 0.99, cut for the highest 2% near 3.7. The entries come from a sample that favours the highest values as a whole.

This test addresses T1, UNK ZnF1-3 (human, UniProt Q9C0B0 31-174).
T1 sequence: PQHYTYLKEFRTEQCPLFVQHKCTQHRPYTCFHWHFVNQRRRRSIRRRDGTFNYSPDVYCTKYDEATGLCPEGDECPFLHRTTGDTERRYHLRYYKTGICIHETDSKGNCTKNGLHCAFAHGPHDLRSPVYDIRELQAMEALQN
Briefly: nsRBNS (natural sequence RNA bind-n-seq); RBNS binding buffer (assumed for nsRBNS): 25 mM Tris pH 7.5, 150 mM KCl, 3 mM MgCl2, 0.01% Triton X-100, 500 ug/ml BSA, 20 U/ml SUPERase-In, 4 C; UNK is unkempt and MSI1 is Musashi-1; names of the RNAs are library labels; protein concentration not given here; high values mean tight binding.
As to B1, the binding signal was 1.65 enrichment R.
B2 yielded a binding signal of 0.818 enrichment R.
Next, B3: 0.894 enrichment R; B4: 1.05 enrichment R; B5: 4.37 enrichment R.
For the molecule B6, the binding signal amounted to 1.16 enrichment R.
In turn, B7 yielded a binding signal of 1.66 enrichment R.
In the case of B8, the binding signal was found to be 5.2 enrichment R.
As for B9, the figure is 0.637 enrichment R.
For B10, the binding signal stood at 2.97 enrichment R.
As for B11, the figure is 1.72 enrichment R; as for B12, 0.581 enrichment R.
B13 showed a binding signal of 1.19 enrichment R.
As for B14, the figure is 1.06 enrichment R.
Regarding B15, the binding signal worked out at 1.35 enrichment R.
With B16, the binding signal is 0.749 enrichment R.
The molecule B17 showed a binding signal of 3.55 enrichment R.
Next, B18: 3.8 enrichment R; B19: 5.04 enrichment R.
As for B20, the figure is 2.96 enrichment R; as for B21, 3.43 enrichment R; as for B22, 4.14 enrichment R.
In the case of B23, the binding signal stood at 3.98 enrichment R.

(Values after publication PMC12136788.)
